PubChem BioAssay (NCI)
Where “and” joins values, the source holds several entries; their conditions need not be identical. Identical values can stand only once. About 79,000 compounds went through this panel and 15% of them were active in at least one assay; those are over-represented in the sample as a whole. Calls of active or inactive are those of the source. Cut-off read from the data, not from the text of the source: active = growth inhibition above about 70%; inactive = the rest.

Assay: NCI Yeast Anticancer Drug Screen. Data for the cln2 rad14 strain (AID 165);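 note: 0% = growth equal to vehicle treated cultures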
Conditions: S. cerevisiae cln2 rad14 strain, at 5.0 µM (retest, dose inferred, filed as 0.5), hits give high values
Protocol: Growth inhibition of yeast strains with defined genetic alterations is measured as a screen for potential anti-cancer activity. Selected strains with alterations in DNA damage repair or cell cycle control were exposed to compounds and growth inhibition was measured relative to vehicle treated controls. The strain used in this assay is cln2 rad14

SMILES | growth inhibition
CCCCCC[C@@H](O)C/C=C\CCCCCCCC(=O)OCCOC | 2% (inactive)
C=CCO/N=C/c1cc(NC(=S)c2ccoc2C)ccc1Cl | -11% (inactive)
C[n+]1ccccc1C[n+]1ccccc1 | 6% (inactive)
CC1C(c2ccccc2)OCCN1C(=S)Nc1ccc(S(=O)(=O)N2CCCCC2)cc1 (stereo not given) | 62% (inactive)
CCCCCCCCCCCC[n+]1ccc2ccccc2c1 | 98% (active)
O=C(O)c1cc2c(s1)C(=O)c1sccc1C2=O | 12% (inactive)
Fc1ccc(NCCS)cc1 | -4% (inactive)
COc1cccc2c1C(=O)c1c(O)c3c(c(O)c1C2=O)C[C@@](O)(C(=O)CO)C[C@@H]3OC1CC(OC(C)=O)C(OC(C)=O)C(C)O1 (stereo not given in full) | 41% (inactive)
CC1(C)N=c2cc3c(cc2N1c1ccc(Cl)cc1)=Nc1ccccc1N3c1ccc(Cl)cc1 | 10% (inactive)

Same assay, conditions: S. cerevisiae cln2 rad14 strain, at 50.0 µM (retest, dose inferred, filed as 5.0), hits give high values

SMILES | growth inhibition
CCCCCC[C@@H](O)C/C=C\CCCCCCCC(=O)OCCOC | -4% (inactive)
C=CCO/N=C/c1cc(NC(=S)c2ccoc2C)ccc1Cl | 80% (active)
C[n+]1ccccc1C[n+]1ccccc1 | 14% (inactive)
CC1C(c2ccccc2)OCCN1C(=S)Nc1ccc(S(=O)(=O)N2CCCCC2)cc1 (stereo not given) | 96% (active)
CCCCCCCCCCCC[n+]1ccc2ccccc2c1 | 100% (active)
O=C(O)c1cc2c(s1)C(=O)c1sccc1C2=O | 30% (inactive)
Fc1ccc(NCCS)cc1 | 66% (inactive)
COc1cccc2c1C(=O)c1c(O)c3c(c(O)c1C2=O)C[C@@](O)(C(=O)CO)C[C@@H]3OC1CC(OC(C)=O)C(OC(C)=O)C(C)O1 (stereo not given in full) | 99% (active)
CC1(C)N=c2cc3c(cc2N1c1ccc(Cl)cc1)=Nc1ccccc1N3c1ccc(Cl)cc1 | -4% (inactive)

Same assay, conditions: S. cerevisiae cln2 rad14 strain, at 50.0 µM, hits give high values

SMILES | growth inhibition
Nc1ccc(C(F)(F)F)cc1[N+](=O)[O-] | -43.6% (inactive) and 10.2% (inactive)
CCCCCC[C@@H](O)C/C=C\CCCCCCCC(=O)OCCOC | 77.2% (active)
OCC(O)C1OC(Oc2ccccc2)C(O)C(O)C1O (stereo not given) | -3% (inactive) and -28.4% (inactive)
NC(=S)N/N=C/c1ccc([N+](=O)[O-])cc1 | 24.1% (inactive) and 20.6% (inactive)
C=CCO/N=C/c1cc(NC(=S)c2ccoc2C)ccc1Cl | 84.3% (active)
C[n+]1ccccc1C[n+]1ccccc1 | -10.1% (inactive)
CC1C(c2ccccc2)OCCN1C(=S)Nc1ccc(S(=O)(=O)N2CCCCC2)cc1 (stereo not given) | 89.7% (active)
OC1CCN2Cc3ccccc3N=C12 (stereo not given) | 4.5% (inactive) and 15.8% (inactive)
CCCCC(CC)CCC(C)OC(=O)CCl (stereo not given) | -36.4% (inactive) and -22.6% (inactive)
CN(C)CC(O)c1cc2ccccc2c2ccccc12 (stereo not given) | -8.8% (inactive) and -32.2% (inactive)
CCCCCCCCCCCC[n+]1ccc2ccccc2c1 | 98.1% (active)
O=S(=O)(O)NC1CCCCC1 | -50.7% (inactive) and -6.3% (inactive)
O=C(O)c1cc2c(s1)C(=O)c1sccc1C2=O | 54.9% (inactive)
Fc1ccc(NCCS)cc1 | 60.2% (inactive)
COC(=O)C1=COC(C)C2CN3CCc4c([nH]c5cc(OC)c(OC)cc45)C3CC12 (stereo not given) | 6.1% (inactive) and 14.9% (inactive) and 10.6% (inactive)
COC1OC(COC(=O)c2ccccc2)C(OC(=O)c2ccccc2)C1OC(=O)c1ccccc1 (stereo not given) | -28.1% (inactive) and -21.9% (inactive)
NC(=O)CC(N)C(=O)O (stereo not given) | -1% (inactive) and 11.7% (inactive)
COc1cccc2c1C(=O)c1c(O)c3c(c(O)c1C2=O)C[C@@](O)(C(=O)CO)C[C@@H]3OC1CC(OC(C)=O)C(OC(C)=O)C(C)O1 (stereo not given in full) | 88.7% (active)
CCC(C(=O)O)c1ccccc1 (stereo not given) | -12.2% (inactive) and -29.8% (inactive)
CC1(C)N=c2cc3c(cc2N1c1ccc(Cl)cc1)=Nc1ccccc1N3c1ccc(Cl)cc1 | 95.2% (active)
Cc1cn(C2CC(CCCO)C(CO)O2)c(=O)[nH]c1=O (stereo not given) | -2.8% (inactive) and 16.1% (inactive)
Cc1ccc(S(=O)(=O)NC(CCC(=O)O)C(=O)O)cc1 (stereo not given) | -6.75% (inactive) and -12.2% (inactive)
